Among the data in PubChem BioAssay AID2320 (National Center for Advancing Translational Sciences (NCATS), 2010) are Potency values, retold here.

Records with an inconclusive call do not appear. Calls of active or inactive are those of the source. The call rests on the fitted dose curve.
Potency means the concentration at half of the fitted maximal effect.

The nature of this assay: A qHTS for Small Molecule Inhibitors of Shiga Toxin (Confirmatory). Further: nearly all actives have a fitted effect of over 75% in size. The note with it: Cell-based Shiga toxin protection reporter assay; series mostly up to 38.3 µM.
As for `N#Cc1ccc(N=c2ssnc2Cl)cc1`, the Potency entry was “inactive”.

`CCOC(=O)N1CCN(S(=O)(=O)c2ccc(C(=O)NNc3nc4c(C)cc(C)cc4s3)cc2)CC1`: the Potency was 0.04 µM (active).

Turning to `Cc1nc(SCC(=O)Nc2cc(C)on2)c2c3c(sc2n1)CCCC3`, the Potency result is “inactive”.

On to `CCCc1nc2ccccc2c(=O)n1NC(=O)c1c(O)c2ccccc2[nH]c1=O`, for which the Potency is 14.2 µM (active).

As to `CC(=O)c1ccc2noc(-c3ccc(F)cc3)c2c1`, the Potency was 11.3 µM (active).

Turning to `Cc1ccc2c(c1)N(CC(=O)N1CCCC1)C(=O)CO2`, the Potency entry is “inactive”.

Consider `CCCNC(=O)c1ccc2snnc2c1`, for which the Potency entry is “inactive”.

Regarding `Cc1oncc1-c1csc(-c2ccccc2Cl)n1`, the Potency is 7.98 µM (active).

Regarding `COC(=O)c1c(NC(=O)c2ccn(C)n2)sc2c1CCC2`, the Potency was 2.83 µM (active).

On to `COCCCn1c(SCC(=O)OC2CCCCC2)nnc1-c1cccs1`, for which the Potency result is “inactive”.

With `O=C(/C=C/C#Cc1cccc(NS(=O)(=O)c2ccccc2)c1)NO`, the Potency was 11.3 µM (active).

For the molecule `Cc1nnc(NC(=O)C2COc3ccccc3O2)s1` (configuration not stated), the Potency is 14.2 µM (active).

For the molecule `Cc1ccc(NC(=O)C(C)N=C2NS(=O)(=O)c3ccccc32)cc1` (configuration not stated), the Potency is 0.0005 µM (active).

`COCCCNC(=O)c1cn(C)c(=O)c2c1c1ccccc1n2C`: the Potency result was “inactive”.

Consider `Cc1ccc(N/C(C(Cl)=C(Cl)Cl)=C(/Cl)[N+](=O)[O-])c(C)c1`, for which the Potency entry was “inactive”.

Turning to `O=C(NCCc1c[nH]c2ccccc12)C(F)(F)F`, the Potency entry was “inactive”.

With `CC(=O)N[C@@H](Cc1c[nH]c2ccccc12)C(=O)OCC(=O)Nc1ccc(Cl)c(S(=O)(=O)N(C)C)c1`, the Potency entry is “inactive”.

Consider `O=C1NC(=Nc2ccc(O)cc2)S/C1=C\C=C\c1ccco1`, for which the Potency is 0.634 µM (active).

As to `Cc1cc(NC(=O)/C=C/c2ccc(Br)cc2)no1`, the Potency is 8.95 µM (active).

Regarding `O=C(O)c1cc(S(=O)(=O)Nc2ccc(OCc3ccccc3)cc2)ccc1Br`, the Potency is 7.11 µM (active).

For `COc1cc(/C=C2/C(=O)c3cccc([N+](=O)[O-])c3C2=O)c(Br)cc1O`, the Potency was 22.5 µM (active).

Consider `CC(=O)c1ccc(-c2cccc([C@H]3[C@@H]4C=CC[C@@H](C)[C@@H]4C(=O)N3Cc3ccccc3)c2)cc1`, for which the Potency entry is “inactive”.

In the case of `CCn1c(SCC(=O)NCc2ccco2)nc2c1c(=O)n(C)c(=O)n2C`, the Potency entry was “inactive”.

As for `CC1CCC/C=C/C2CC(O)CC2C(O)/C=C/C(=O)O1` (configuration not stated), the Potency is 0.565 µM (active).

For `COc1ccc(C/C(O)=C(\C#N)c2nc3ccccc3s2)cc1`, the Potency result is “inactive”.

As to `Cc1cccc(NC(=O)C2CCCC2)c1`, the Potency was 0.0252 µM (active).

Take `O=C1ON=C(c2ccccc2)/C1=C/c1ccc(OS(=O)(=O)c2ccccc2)cc1`: the Potency was 7.11 µM (active).

Consider `Cc1ccc(OCC(=O)NNC(=O)CCC(=O)Nc2ccc(C)cc2C)cc1`, for which the Potency entry was “inactive”.

Regarding `CC1CCCC(C)N1C(=O)Cn1nnc(-c2ccccc2)n1` (configuration not stated), the Potency result was “inactive”.

Regarding `CCCC(=O)Nc1cnc(NC(=O)c2cccc(F)c2)cc1C`, the Potency is 0.711 µM (active).

For `COc1ccc2nc3cc(Cl)ccc3c(NCCCN3CCN(CCCNc4c5ccc(Cl)cc5nc5ccc(OC)cc45)CC3)c2c1`, the Potency entry was “inactive”.

As for `Cc1nn(-c2ccc(C(=O)O)cc2)c2c1C(=O)CC(C)(C)C2`, the Potency result is “inactive”.

With `CN(C)S(=O)(=O)c1ccc(C(=O)Nc2ccc(CN3CCCC3)cc2)cc1`, the Potency was 0.0283 µM (active).

On to `COc1ccccc1CNC(=O)c1csc2c1CCCC2`, for which the Potency was 10 µM (active).

As for `CC1CCc2sc(C(=O)NN)cc2C1` (configuration not stated), the Potency entry is “inactive”.

Take `CC(=O)N/C(=C\c1ccccc1)C(=O)Nc1ccccc1C`: the Potency was 0.0798 µM (active).

`CNC(=O)CSc1nnc(-c2cc(C)cc(C)c2)o1`: the Potency result is “inactive”.
